Source: PubChem BioAssay (National Center for Advancing Translational Sciences (NCATS))
RXFP1 antag = blocks the human relaxin receptor RXFP1; activity change, negative = inhibition, % at 57.5 µM; HEK293-RXFP1, relaxin-stimulated cAMP HTRF, 30 min; stronger effect = lower value; AID 1259400; 0.59% of 350,000 active;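 active means activity change of -60% or lower, but not beyond a set lower limit; inconclusive means change between -60% and -40%, or beyond the set limit; inactive means change above -40%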
Target sequence (Q9HBX9 whole entry, looked up): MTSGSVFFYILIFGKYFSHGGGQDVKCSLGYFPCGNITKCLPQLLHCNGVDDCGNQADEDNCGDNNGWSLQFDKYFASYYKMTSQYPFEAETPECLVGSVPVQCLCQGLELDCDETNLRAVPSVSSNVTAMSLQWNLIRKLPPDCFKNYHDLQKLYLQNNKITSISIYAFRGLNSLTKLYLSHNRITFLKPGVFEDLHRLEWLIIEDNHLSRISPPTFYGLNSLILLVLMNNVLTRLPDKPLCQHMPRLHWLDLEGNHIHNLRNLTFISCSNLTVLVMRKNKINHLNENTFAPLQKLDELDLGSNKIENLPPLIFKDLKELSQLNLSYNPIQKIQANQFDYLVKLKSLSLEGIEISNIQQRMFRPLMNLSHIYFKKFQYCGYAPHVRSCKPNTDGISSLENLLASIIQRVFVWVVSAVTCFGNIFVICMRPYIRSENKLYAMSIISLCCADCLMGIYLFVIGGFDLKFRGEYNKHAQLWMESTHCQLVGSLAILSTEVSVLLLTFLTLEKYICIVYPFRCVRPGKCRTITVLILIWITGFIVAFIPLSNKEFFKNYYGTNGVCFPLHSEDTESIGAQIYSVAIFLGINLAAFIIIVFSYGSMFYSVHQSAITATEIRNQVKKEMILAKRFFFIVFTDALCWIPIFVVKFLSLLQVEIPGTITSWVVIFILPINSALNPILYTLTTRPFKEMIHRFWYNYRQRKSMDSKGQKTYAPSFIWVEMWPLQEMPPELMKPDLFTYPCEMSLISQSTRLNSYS
RXFP1 ag = RXFP1 (human) receptor agonism | 0.3% of 370,000 active | Q9HBX9 | Potency, µM (doses to about 57.5 µM), hits mostly activators | HEK293T-RXFP1 cAMP TR-FRET, 30 min; response scale: percent of porcine relaxin response, buffer zero; active means well fitted activation curve with a large enough effect; inconclusive means small, poorly fitted or top-dose-only effect; further: nearly all actives have a fitted effect of over 60% in size
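HEK293T cells stably expressing RXFP1 were pretreated with the PDE4 inhibitor Ro 20174, exposed to compounds for 30 min at 37C, lysed, and cAMP was read by TR-FRET. Data normalized to buffer (basal) and 29 nM porcine relaxin (100%).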
gsp antagonist = antagonizes gsp, the McCune-Albright syndrome mutation | 0.4% of 340,000 active | gsp-mutant cells, cAMP HTRF, 30 min | AID 624288 | Potency, µM (series often up to 76.9 µM), usual class: inhibitors; calls by dose curve; cell line not stated here;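 further: intracellular cAMP measured with PDE inhibitor Ro 20-1724 present during compound exposure; nearly all actives have a fitted effect of over 65% in size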
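Cells, 2000/well, grown 16–24 h in DMEM 10% FBS with 0.5 mg/ml G418, then compounds plus […] (300 uM addition stock), 30 min at 37C. cAMP read by HTRF (cAMP-d2 and anti-cAMP antibody-K in lysis buffer) after 30 min RT.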
Akt phos inh = blocks phosphorylation of Akt. Neuro2A IGF-stimulated pAkt S473 HTRF, 20 min; stronger effect = lower value. activity change, % for hits at 50 µM. 0.32% of 360,000 active; in the data active means activity change below about -80%; inconclusive means mostly about -51% to -80%
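Neuro2A cells in DMEM with 0.5% FBS, overnight at 37 deg C, given compound at single 50 µM final, then IGF (6 nM final) for 20 min at 37 deg C. Lysed; phospho-Akt Ser473 by HTRF after 24 h, 665/615 ratio.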
gsp agonist = gsp mutant agonism; gsp mutant cells, cAMP HTRF, 30 min; Potency, µM (highest dose often 76.9 µM), usual class: activators; 0.13% of 340,000 active; active means well fitted activation curve with a large enough effect; inconclusive means small, poorly fitted or top-dose-only effect, or another doubt; inactive means no such curve, though single readings can be large or run the other way; cell line not stated here;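 further: phosphodiesterase inhibitor Ro 20-1724 added with compounds to block cAMP breakdown; nearly all actives have a fitted effect of over 60% in size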
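Cells in DMEM/10% FBS with G418 were pretreated with compounds in DMSO plus […] (300 uM stock) for 30 min at 37C. cAMP was measured by HTRF (cAMP-d2 plus anti-cAMP antibody-K) after 30 min at room temperature.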
Numbers stand for hits; 0 = inactive; ? = inconclusive; - = no result given; ! = repeats disagree; [ ] = remark or other dose. This is a sample that favours compounds with a hit; in the whole collection about 1.2% have one here.

SMILES	RXFP1 antag	RXFP1 ag	gsp antagonist	Akt phos inh	gsp agonist
CCS(=O)(=O)c1ncc(Cl)c(C(=O)N2CCN(c3cccc(Cl)c3)CC2)n1	?	0	-	-	-
CCOC(=O)c1cccc(NC(=O)NC(C)c2c(-n3cccc3)sc3c2CCN(C)C3)c1 (stereo unspecified)	0	0	-	-	-
COc1ccc(NC(=O)Nc2ccc3c(c2)N(C)C(=O)CS3)cc1Cl	?	0	50.1µM	0	0
COc1cccc(/C=N/Nc2nnc3c(n2)[nH]c2ccccc23)c1OC	-61	0	0	0	0
CC(C)c1cc(-c2nc(-c3ccc(Cl)cc3)no2)n[nH]1	0	0	-	-	-
Cc1ccc(S(=O)(=O)/N=C(/Nc2ccc(F)cc2F)c2ccccc2)cc1	-65	0	0	0	0
Cc1ccc(C(=O)CSc2nc3ccccc3c(=O)n2-c2ccccc2)s1	0	0	0	-100%	0
CCOc1ccc(CCNC(=O)c2cc3c(=O)n(C)c4ccccc4c3n2C)cc1OCC	-	0	-	-	-
Cc1nc(SC(C(N)=O)c2ccccc2)c(C#N)c(C)c1C (stereo unspecified)	0	0	0	0	0[15.4 µM]
O=C(Nc1cccc(C(F)(F)F)c1)c1ccc2nc(-c3ccco3)c(-c3ccco3)nc2c1	-97.1	0	0	0	0
Cc1cccc(N2CCN(C(=O)c3nn(C)c4c3CSc3ccccc3-4)CC2C)c1 (stereo unspecified)	0	0	-	-	-
O=C(CSc1ccc2nnc(-c3ccncc3)n2n1)NCc1ccco1	-	0	0	0	17.8µM
COc1ccc(-n2nc(C(=O)Nc3cc(C)ccn3)c3c4ccccc4n(C)c3c2=O)cc1Cl	0	0	-	-	-
C=CCn1c(C2CC2)n[nH]c1=S	0	0	0	0	0
O=C(Nc1ccccc1O)c1ccccc1O	0	0	25µM	0	0
Cc1cc(C)nc(N/N=C/c2ccccc2)n1	0	0	0	0	0
Cc1ccc(C(=O)Nc2scc(-c3ccccc3)c2C(=O)O)cc1	0	-	0	0	0[15.4 µM]
Cc1ccccc1C(=O)NN1CC(C(=O)OCc2ccc(Cl)c(Cl)c2)CC1=O (stereo unspecified)	0	0	31.6µM	0	0
CCC(=O)N1CCc2cc(Br)cc(S(=O)(=O)CC(=O)OC)c21	0	0	0[15.4 µM]	-106.5%	0
O=C(c1ccc(CSc2nc3ccncc3[nH]2)cc1)N1CCN(c2cccc(Cl)c2)CC1	0	0	35.5µM	0	?
COc1ccc(C2C=C(c3ccccc3)Nc3nc(NC(=O)/C=C/c4ccc(F)cc4)nn32)cc1 (stereo unspecified)	0	0	-	-	-
Cc1ccc(C(CC(=O)NCC2(c3ccccc3)CCCC2)c2ccccc2)c(O)c1 (stereo unspecified)	-65	0	-	-	-
Cc1nc(SCC(=O)N2CCN(C(=O)c3ccco3)CC2)c2c(C)c(C)sc2n1	0	0	0	0	?
N#C/C(N=Nc1ccccc1O)=N\Nc1ccccc1O	-	0	35.5µM	0	-
CCc1ccccc1N(C)C(=O)c1cn(CC(C)C)c(=O)c2cc(OC)c(OC)cc12	-	0	-	-	-
SMILES	RXFP1 antag	RXFP1 ag	gsp antagonist	Akt phos inh	gsp agonist
CC[C@]1(O)C[C@H]2CN(CCc3c([nH]c4ccccc34)[C@@](C(=O)OC)(c3cc4c(cc3OC)N(C=O)[C@H]3[C@@](O)(C(=O)OC)[C@H](OC(C)=O)[C@]5(CC)C=CCN6CC[C@]43[C@@H]65)C2)C1	0	-	-	-	-
Cc1ccc(Cl)cc1NC(=O)C(C)n1nnc2sc3c(c2c1=O)CCCC3 (stereo unspecified)	0	0	-	-	-
Cc1cccc(-c2nc(CN3CCCC(C(=O)N4CCN(c5cc(Cl)ccc5C)CC4)C3)c(C)o2)c1 (stereo unspecified)	-	0	-	-	-
O=C(Cn1[nH]c(=O)c2ccccc2c1=O)OCC(=O)c1ccc(Br)cc1	-76	0	0	0	0[15.4 µM]
CO[C@@H]1[C@@H](OC)[C@H](C)[C@@](O)(CC(=O)O)O[C@H]1[C@H](C)[C@H]1O[C@@]2(CC[C@@](C)([C@H]3CC[C@@](C)([C@@H]4O[C@@H]([C@H]5O[C@](C)(O)[C@H](C)C[C@@H]5C)C[C@@H]4OC4C[C@H](OC)[C@@H](OC)[C@H](C)O4)O3)O2)C[C@H](O)[C@H]1C (stereo partly specified)	-66	-	-	-	-
Cc1ccc(-c2nc(C(=O)NC3CCCCCC3)no2)cc1	-61	-	0	0	0
NC(=O)c1ccsc1NC(=O)COC(=O)Cc1cccc2ccccc12	0	0	35µM	0	0
CCC1SC(=NC(=O)c2ccc(Cl)c(Cl)c2)NC1=O (stereo unspecified)	0	0	13µM	0	0
Cc1c(NC(=O)c2ccc(F)c(S(=O)(=O)N3CCOCC3)c2)c(=O)n(-c2ccccc2)n1C	0	0	0	-106%	0
O=C(Cn1cccc1C(=O)c1ccccc1)NCCCc1ccccc1	0	0	0	0	?
CC(C)(C)c1cc(C(=O)NCc2ccccc2)ccn1	0	0	0	-88%	0
O=C(O)c1ccc(CSc2nc3ccccc3c(=O)n2-c2ccccc2)cc1	0	0	0	0	0
Brc1cc(Br)c2nc(-c3ccc(N4CCOCC4)cc3)ccc2c1	0	?	11µM	0	?
COc1ccc([C@]23Cc4cc(C#N)ccc4C(O2)c2c(c4ccc(OC)cc4oc2=O)O3)cc1	-	0[11.5 µM]	-	-	-
Cc1cc(C(=O)COC(=O)c2ccc(NC(=O)CC#N)cc2)c(C)n1-c1ccc(OC(F)F)cc1	-62.1	-	0	0	0
Fc1ccc(CN2CCc3nc(N4CCN(c5ccccc5F)CC4)ncc3C2)c(F)c1	0	0	-	-	-
Cc1cc(C)n(-c2nc(C)c(C)c(=O)n2CC(=O)Nc2ccc(Cl)c(Cl)c2)n1	0	0	-	-	-
CCOc1cc(C)c(-c2onc(C(F)(F)F)c2-c2csc(C)n2)c(O)c1	-84.1	0	?	0	0
Cc1cc(C)c2sc(N(CCCN(C)C)C(=O)COc3ccc(Cl)cc3)nc2c1	-72	0	0	0	0[15.4 µM]
COc1ccccc1-n1ncc2c(=O)[nH]c(SCC(=O)Nc3ccc(Cl)cc3)nc21	0	0	-	-	-
COc1cc2c(cc1OC)C(C)N(C(=O)c1cc3c(s1)-c1ccccc1OC3)CC2 (stereo unspecified)	0	0	0	0	0
CCc1ccc(CNC(=O)c2cc(-c3ccc(Br)s3)nc3ccccc23)cc1	0	?	-	-	-
COc1ccc(/C=C/C(=O)N2CCC(c3nc4ccccc4o3)CC2)cc1OC	?	0	-	-	-
Clc1ccccc1CNc1ncnc2c1c(-c1ccccc1)cn2-c1ccccc1	0	0	-	-	-
CCOCC(=O)Nc1nc2ccc(OCC)cc2s1	0	0	0	0	0
CCn1c(N2CCN(S(=O)(=O)c3ccc(Cl)cc3)CC2)nc2ccccc21	0	0	32µM	0	0[15.4 µM]
COc1ccc(NC(=O)Cc2ccccc2)cn1	0	0	0	0	0[15.4 µM]
O=C(Cn1cnc2c(nnn2-c2ccccc2)c1=O)NCC1CCCO1 (stereo unspecified)	0	?	0	0	?
